Test results from PubChem BioAssay (NCI).
The panel holds about 79,000 compounds, 15% with a hit somewhere; the sample as a whole holds those more often. Unmarked numbers belong to inactive results. Active and inactive are the calls of the source. Rule as the data show it: active = growth inhibition above about 70%; inactive = the rest.

Assay: NCI Yeast Anticancer Drug Screen. Data for the bub3 strain (AID 167)
Conditions: S. cerevisiae bub3 mutant strain, at 50.0 µM (retest, dose inferred, filed as 5.0), hits give high values
How it was run: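 Compounds were applied to a genetically altered yeast strain carrying a cell-cycle control defect. Growth inhibition was scored against vehicle-treated controls.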

Structure (SMILES)	growth inhibition
O=C(CBr)Nc1ccc(Cc2ccc(NC(=O)CBr)cc2)cc1	0%
CCOC(=O)Sc1nc2ccccc2[nH]1	2%
C=C1OC(=O)C(=O)N1CC(=O)O	-82%
Nc1ncnc2c1ncn2C1OCC(O)C1O (stereo unspecified)	82% (active)
CCOC(=O)C(Cc1cc(I)c(Oc2ccc(OC)cc2)c(I)c1)NC(C)=O (stereo unspecified)	96% (active)
BrCc1ccc([Si](c2ccccc2)(c2ccccc2)c2ccc(CBr)cc2)cc1	-15%
O=C1OC(C2OC(=O)C(=O)C2C(=O)c2ccc(Cl)cc2)C(C(=O)c2ccc(Cl)cc2)C1=O (stereo unspecified)	43%
Cc1ccc2c(c1)NC(=O)C(N=[N+]=[N-])(c1ccccc1)C2=O (stereo unspecified)	98% (active)
NC(=O)C1CCCN1C(=O)C1CCCN(Cc2cc(CN3CCCC(C(=O)N4CCCC4C(N)=O)C3)cc(CN3CCCC(C(=O)N4CCCC4C(N)=O)C3)c2)C1 (stereo unspecified)	2%
CCCCN(CCCC)CC(O)Cc1cc2ccccc2c2ccccc12 (stereo unspecified)	47%
CN(/N=C\c1cccc([N+](=O)[O-])c1)C(c1cccc([N+](=O)[O-])c1)N(C)/N=C/c1cccc([N+](=O)[O-])c1 (stereo unspecified)	16%
O=C(CCl)NC(=O)N(/N=C/c1ccco1)c1ccccc1	83% (active)
CC1CCN(CCCOC(=O)c2ccccc2)CC1	64%
COC(=O)C1=C(C(=O)OC)C2C(C)=CC(C)=CN2C(C(=O)OC)=C1C(=O)OC (stereo unspecified)	-3%
CO/N=C/c1ccc([N+](=O)[O-])s1	76% (active)
N/C(=N\N=C/c1ccc(O)c(O)c1O)NO	-3%
CC1=C[P+](c2ccccc2)(c2ccccc2)C=C(c2ccccc2)O1	97% (active)
CC(C)SC(=S)Nc1ccc(Cl)c([N+](=O)[O-])c1	99% (active)
Nc1ccc2oc(=O)c3ccccc3c2c1	74% (active)
CCCCCSc1nc2ncnc(N)c2[nH]1	16%
CC(C)Cn1cnc2c(SCc3cccc(F)c3)nc(N)nc21	35%

Same assay, conditions: S. cerevisiae bub3 mutant strain, at 50.0 µM, hits give high values

Structure (SMILES)	growth inhibition
Cc1cc2c(Br)cc(Br)c(O)c2nc1C(=O)c1ccccc1	29.9%
N=C1c2ccccc2-c2ccccc21	22.9%
COc1ccc(-c2cn(-c3ccccc3)c3ncnc(N)c23)cc1	-15.4%
Nc1ccc(N=Nc2ccccc2)c2ccccc12	98.3% (active)
CS(=O)(=O)C(=Cc1ccccc1Cl)S(C)(=O)=O	5%
O=C1c2ccccc2C(=O)c2sc(Nc3cc(Cl)ccc3Cl)nc21	83.8% (active)
COC1=CC(=O)c2c(O)c3c(c(O)c2C1=O)C=C(C)OC3O (stereo unspecified)	85.8% (active)
NC(=S)N/N=C1\NC(=O)/C(=C/c2ccc3c(c2)OCO3)S1	0.7%
CCN(CC)P(=S)(c1ccccc1CCP(=S)(c1ccccc1)c1ccccc1)N(CC)CC	59.6%
CCC(=O)Oc1c(Cl)cc(Cl)c(Cl)c1Cl	14.2%
CCOC(=O)C(C)(C)C	73% (active)
COC1=CC(=O)c2ncccc2C1=O	46.6%
O=C1CCSC(=S)N1c1ccccc1C(F)(F)F	99.2% (active)
O=C1c2cccc(NCCNCCO)c2C(=O)c2cccc(NCCNCCO)c21	45.1%
CCOc1cc2c(cc1O)CC[C@@H]1[C@@H]2CC[C@]2(C)[C@@H](O)CC[C@@H]12	44.2%
S=C(N/N=C/c1ccccn1)N1CC2CCC(CC2)C1	92.7% (active)
COc1ccc(Nc2nc3ccccc3s2)cc1	85.8% (active)
O=C(OCC1OC(OCC(OC(=O)c2ccccc2)C(OC(=O)c2ccccc2)C(OC(=O)c2ccccc2)c2cnn(-c3ccccc3)n2)C(OC(=O)c2ccccc2)C(OC(=O)c2ccccc2)C1OC(=O)c1ccccc1)c1ccccc1 (stereo unspecified)	96.8% (active)
O=C(CBr)Nc1ccc(Cc2ccc(NC(=O)CBr)cc2)cc1	98.1% (active)
CCOC(=O)Sc1nc2ccccc2[nH]1	7.45%
C=C1OC(=O)C(=O)N1CC(=O)O	-6.45%
Nc1ncnc2c1ncn2C1OCC(O)C1O (stereo unspecified)	82.7% (active)
CCOC(=O)C(Cc1cc(I)c(Oc2ccc(OC)cc2)c(I)c1)NC(C)=O (stereo unspecified)	87.9% (active)
BrCc1ccc([Si](c2ccccc2)(c2ccccc2)c2ccc(CBr)cc2)cc1	10.5%
O=C1OC(C2OC(=O)C(=O)C2C(=O)c2ccc(Cl)cc2)C(C(=O)c2ccc(Cl)cc2)C1=O (stereo unspecified)	43%
